Experiment [1] addresses Gonadotropin-releasing hormone receptor (Homo sapiens) (UniProt P30968). Put plainly: Human gonadotropin-releasing hormone receptor (GnRHR) small molecule agonists, calcium flux assay in GnRHR-HEK293 cells (AID 1920063). Further: nearly all actives have a fitted effect of over 35% in size. In short, it runs like this: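 Tox21-format agonist screen using human GnRHR-expressing HEK293 cells and a fluorescent calcium dye; kinetic 3-min fluorescence reading after compound addition, 15-point concentration series run in triplicate.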

For experiment [2], the target named is KiSS-1 receptor (Homo sapiens) (UniProt Q969F8). Put plainly: Human kisspeptin (KISS1R) small molecule agonists, calcium flux assay in KISS1R-HEK293 cells (AID 1920064; active means well fitted activation curve with a large enough effect in the repeat runs). In short, it runs like this: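 Intracellular calcium mobilization in KISS1R-HEK293 cells was recorded by fluorescence (Ex/Em 480/540) for 3 min following compound addition to cells pre-loaded 1 h with calcium dye.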
KiSS-1 receptor (Homo sapiens), sequence (Q969F8 whole entry, looked up): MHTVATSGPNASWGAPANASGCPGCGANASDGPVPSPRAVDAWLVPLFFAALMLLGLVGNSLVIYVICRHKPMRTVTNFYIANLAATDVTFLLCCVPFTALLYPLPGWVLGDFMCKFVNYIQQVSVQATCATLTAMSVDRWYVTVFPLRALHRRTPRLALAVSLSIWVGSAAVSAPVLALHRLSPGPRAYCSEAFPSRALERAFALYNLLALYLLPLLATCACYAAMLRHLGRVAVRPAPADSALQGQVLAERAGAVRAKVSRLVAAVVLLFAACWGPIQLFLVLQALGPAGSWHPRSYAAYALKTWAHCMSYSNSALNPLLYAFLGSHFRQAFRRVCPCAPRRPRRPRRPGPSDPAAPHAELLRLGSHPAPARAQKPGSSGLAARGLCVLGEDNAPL

A short description of experiment [3]: G protein-coupled receptor (GPCR) small molecule agonists, calcium flux assay: HEK293 wild type cell line counter screen (AID 1920065). The gist of the method: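 In this agonist-mode screen, ATP is the positive control and DMSO the vehicle. Cells grow 18 h before a 1 h dye incubation at 37 C; signal is taken at Ex/Em 480/540 over 3 min.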
The nature of experiment [4]: p53 small molecule agonists, cell-based qHTS assay with rat liver microsomes (AID 1963578). The gist of the method:
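Each plate received p53RE-bla cells, then compound, then rat liver microsomes and NADPH (both 0.5 mg/mL final). Plates were held 16 h at 37 C, and beta-lactamase activity was detected with LiveBLAzer over 2 h.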

A short description of experiment [5]: p53 small molecule agonists, cell-based qHTS assay with rat liver microsomes: qHTS cell viability counter screen (AID 1963580). Further: nearly all actives have a fitted effect of over 45% in size. The gist of the method: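 p53RE-bla HCT-116 cells were exposed 16 h at 37 C to compounds with rat liver microsomes (0.5 mg/mL) and NADPH (0.5 mg/mL). Viability was measured in the same wells as ATP content by CellTiter-Glo luminescence.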

The target in experiment [6] is 5-hydroxytryptamine receptor 2A (Homo sapiens) (UniProt P28223). Briefly: 5-hydroxytryptamine receptor 2A (HTR2A) small molecule antagonists, cell-based qHTS assay (AID 1963586). Further: nearly all actives have a fitted effect of over 45% in size. In short, it runs like this: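 Antagonist-mode intracellular calcium assay: DOI (4 nM) added after 5 min compound pre-incubation at room temperature to dye-loaded HTR2A-CHO cells. Fluorescence followed for 3 min, sampled every second.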
5-hydroxytryptamine receptor 2A (Homo sapiens), sequence (P28223 whole entry, looked up): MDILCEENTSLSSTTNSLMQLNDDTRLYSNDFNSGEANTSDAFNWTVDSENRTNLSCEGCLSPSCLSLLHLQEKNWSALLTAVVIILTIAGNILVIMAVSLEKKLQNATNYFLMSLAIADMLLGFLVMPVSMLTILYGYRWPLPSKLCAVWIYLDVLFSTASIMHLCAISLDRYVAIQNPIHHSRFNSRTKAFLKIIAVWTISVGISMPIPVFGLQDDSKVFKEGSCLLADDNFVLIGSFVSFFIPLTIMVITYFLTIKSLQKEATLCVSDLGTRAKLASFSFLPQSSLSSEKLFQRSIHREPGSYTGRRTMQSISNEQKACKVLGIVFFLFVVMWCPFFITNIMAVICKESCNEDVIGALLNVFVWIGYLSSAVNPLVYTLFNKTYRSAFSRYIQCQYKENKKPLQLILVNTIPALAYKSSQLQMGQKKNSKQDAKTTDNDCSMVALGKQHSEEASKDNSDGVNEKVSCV

The target is the same in experiment [7]. Briefly: 5-hydroxytryptamine receptor 2A (HTR2A) small molecule agonists, cell-based qHTS assay (AID 1963587). Further: nearly all actives have a fitted effect of over 30% in size. In short, it runs like this:
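CHO cells stably expressing human HTR2A, plated 18 h, loaded with calcium dye 1 h at 37 C. Agonist mode: compounds added and intracellular calcium fluorescence recorded kinetically for 2 min at 1 sec intervals.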

Experiment [8] concerns the target Muscarinic acetylcholine receptor M1 (Homo sapiens) (UniProt P11229). Briefly: Cholinergic receptor muscarinic 1 (CHRM1) small molecule antagonists, cell-based qHTS assay (AID 1963588). Further: nearly all actives have a fitted effect of over 40% in size. Further: potency means the concentration at half of the fitted maximal effect. The gist of the method:
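CHRM1-CHO calcium-flux assay, antagonist mode. Cells were seeded 18 h, dye-loaded 1 h at 37 C and given compound for 5 min at RT, then acetylcholine was added at 50nM. FDSS fluorescence was read 3 min; 15 concentrations, three runs.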

For experiment [9] the target is unchanged. Briefly: Cholinergic receptor muscarinic 1 (CHRM1) small molecule agonists, cell-based qHTS assay (AID 1963589). Further: nearly all actives have a fitted effect of over 35% in size. The gist of the method:
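Stable CHRM1-CHO cells (human receptor) were incubated 18 h, dye-loaded for 1 h at 37 C and exposed to test compounds for agonist activity, with calcium-dependent fluorescence followed kinetically.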

For experiment [10], the target named is D(2) dopamine receptor (Homo sapiens) (UniProt P14416). Briefly: Dopamine D2 receptor (DRD2) small molecule agonists, cell-based qHTS assay (AID 1963594). Further: nearly all actives have a fitted effect of over 35% in size. Further: potency means the concentration at half of the fitted maximal effect. The gist of the method: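 HEK293 cells stably expressing human DRD2, pre-treated with PDE inhibitor Ro20-1724 (0.1 mM final) and compound 10 min at room temperature, then stimulated with NKH477 (200nM […]) for 30 min. cAMP read by HTRF (665/620 nm).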
D(2) dopamine receptor (Homo sapiens), sequence (P14416 whole entry, looked up): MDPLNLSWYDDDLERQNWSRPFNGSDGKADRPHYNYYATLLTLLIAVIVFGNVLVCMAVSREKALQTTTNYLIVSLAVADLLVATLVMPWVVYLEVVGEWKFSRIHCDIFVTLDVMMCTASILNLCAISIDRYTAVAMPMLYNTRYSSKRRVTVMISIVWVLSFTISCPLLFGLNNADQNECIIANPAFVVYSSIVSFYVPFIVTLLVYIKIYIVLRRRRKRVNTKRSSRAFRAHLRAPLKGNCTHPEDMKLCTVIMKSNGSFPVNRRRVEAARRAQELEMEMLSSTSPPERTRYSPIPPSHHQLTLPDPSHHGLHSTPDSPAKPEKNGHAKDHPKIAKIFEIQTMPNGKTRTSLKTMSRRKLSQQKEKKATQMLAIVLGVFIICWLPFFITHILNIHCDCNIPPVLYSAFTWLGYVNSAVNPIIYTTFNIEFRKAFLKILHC

Experiment [11] in a line: cAMP Responsive Elements (CRE) small molecule agonists, cell-based qHTS assay (AID 1963590). In short, it runs like this: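 FRET-based beta-lactamase readout (LiveBLAzer B/G, 2 h RT) quantified CRE activation in HEK 293T CRE-bla cells after 3 h treatment with DMSO-dissolved compounds.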
A short description of experiment [12]: cAMP Responsive Elements (CRE) small molecule antagonists, cell-based qHTS assay (AID 1963591; active means well fitted inhibition curve with a large enough effect in the signal ratio in the repeat runs, not every such curve was filed as active; the % refers to the signal ratio). The gist of the method: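 qHTS in CRE-bla HEK 293T cells: compound in DMSO, then 0.25 uM NKH477 (final), 3 h at 37 °C/5% CO2; beta-lactamase FRET read-out after 2 h substrate incubation.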
Experiment [13] addresses Beta-2 adrenergic receptor (Homo sapiens) (UniProt P07550). Briefly: Adrenergic beta2 receptor (ADRB2) small molecule antagonists, cell-based qHTS assay (AID 1963592). Further: series mostly up to about 92 µM; nearly all actives have a fitted effect of over 50% in size. The gist of the method:
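Cells (CHO, stable ADRB2 overexpression) incubated 18-20hr at 37C; compounds added from DMSO; agonist mix (1nM isoproterenol, 100uM IBMX, 25uM Ro-20-1724) added; 0.5hr RT; d2-cAMP and anti-cAMP-cryptate added; 1hr RT; 665/615 nm read.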

Experiment [14] shares this target. Put plainly: Adrenergic beta2 receptor (ADRB2) small molecule agonists, cell-based qHTS assay (AID 1963593). Further: potency means the concentration at half of the fitted maximal effect.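 On activation: CHO cells stably overexpressing human ADRB2.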 The gist of the method: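 CHO cells stably over-expressing ADRB2 were plated overnight at 37C, then dosed with compounds plus a stimulation mix containing 100uM IBMX and 25uM Ro-20-1724 for 0.5hr at room temperature. cAMP was measured by HTRF competition, 1hr.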

Experiment [15] addresses D(2) dopamine receptor (Homo sapiens) (UniProt P14416). Briefly: Dopamine D2 receptor (DRD2) small molecule antagonists, cell-based qHTS assay (AID 1963595; active means well fitted inhibition curve with a large enough effect in the signal ratio in the repeat runs, with a control signal flat; the % refers to the signal ratio). In short, it runs like this: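 Readout: HTRF cAMP, cAMP-d2 competing with cellular cAMP for anti-cAMP cryptate, read after 1 h. Cells: DRD2-HEK293. Conditions: 0.1 mM Ro20-1724, 12 nM quinpirole, 200 nM NKH477, 30 min RT.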

The nature of experiment [16]: p53 small molecule agonists, cell-based qHTS assay with human liver microsomes: qHTS cell viability counter screen (AID 1963579). Further: nearly all actives have a fitted effect of over 45% in size. In short, it runs like this: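 Tox21 library compounds, delivered from DMSO stocks, were tested on p53RE-bla cells together with 0.5 mg/mL human liver microsomes and 0.5 mg/mL NADPH (final) over 16 h at 37 C; CellTiter-Glo luminescence served as the cytotoxicity measure.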

A short description of experiment [17]: p53 small molecule agonists, cell-based qHTS assay: qHTS cell viability counter screen (AID 1963581). Further: nearly all actives have a fitted effect of over 45% in size. Further: potency means the concentration at half of the fitted maximal effect. The gist of the method:
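Compounds are pinned onto HCT-116 p53RE-bla cells and left 16 h at 37 C. Following the reporter FRET read, ATP is quantified by CellTiter-Glo luminescence after 30 min at room temperature.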

A short description of experiment [18]: p53 small molecule agonists, cell-based qHTS assay (AID 1963582; active means well fitted activation curve with a large enough effect in the signal ratio in the repeat runs, not every such curve was filed as active; the % refers to the signal ratio). In short, it runs like this: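 Agonist activity was scored from beta-lactamase FRET fluorescence in p53RE-bla cells treated 16 h at 37 C with compounds in DMSO, substrate incubation being 2 h at room temperature.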
Experiment [19] in a line: p53 small molecule agonists, cell-based qHTS assay with human liver microsomes (AID 1963577).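 Further: p53 response element beta-lactamase reporter cells with liver microsomes plus NADPH.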 The gist of the method:
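Metabolically competent format: test substances, human liver microsomes and NADPH (both 0.5 mg/mL final) incubated with p53RE-bla cells 16 h at 37 C. Beta-lactamase reporter signal then quantified by fluorescence.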

Values joined by “and” are separate entries in the source; they are usually repeats but may differ in a detail not shown here. Equal values may be shown once. Inconclusive results are not listed. More than one record can exist for a structure, and the calls need not agree. Active and inactive are the calls of the source. Unless noted, the call rests on the fitted dose curve.

These results are taken from PubChem BioAssay (Tox21).

Muscarinic acetylcholine receptor M1 (Homo sapiens), sequence (P11229 whole entry, looked up): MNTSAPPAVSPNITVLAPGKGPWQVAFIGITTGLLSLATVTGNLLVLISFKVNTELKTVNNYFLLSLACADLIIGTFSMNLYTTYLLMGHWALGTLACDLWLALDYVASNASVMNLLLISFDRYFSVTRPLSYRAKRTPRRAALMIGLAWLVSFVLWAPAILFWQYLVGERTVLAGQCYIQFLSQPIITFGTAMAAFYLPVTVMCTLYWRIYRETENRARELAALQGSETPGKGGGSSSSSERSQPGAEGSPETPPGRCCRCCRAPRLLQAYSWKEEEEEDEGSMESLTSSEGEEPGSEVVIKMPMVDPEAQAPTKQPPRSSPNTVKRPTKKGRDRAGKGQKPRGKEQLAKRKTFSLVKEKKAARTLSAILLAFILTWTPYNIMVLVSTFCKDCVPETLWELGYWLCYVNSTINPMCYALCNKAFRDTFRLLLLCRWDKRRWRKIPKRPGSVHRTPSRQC
Gonadotropin-releasing hormone receptor (Homo sapiens), sequence (P30968 whole entry, looked up): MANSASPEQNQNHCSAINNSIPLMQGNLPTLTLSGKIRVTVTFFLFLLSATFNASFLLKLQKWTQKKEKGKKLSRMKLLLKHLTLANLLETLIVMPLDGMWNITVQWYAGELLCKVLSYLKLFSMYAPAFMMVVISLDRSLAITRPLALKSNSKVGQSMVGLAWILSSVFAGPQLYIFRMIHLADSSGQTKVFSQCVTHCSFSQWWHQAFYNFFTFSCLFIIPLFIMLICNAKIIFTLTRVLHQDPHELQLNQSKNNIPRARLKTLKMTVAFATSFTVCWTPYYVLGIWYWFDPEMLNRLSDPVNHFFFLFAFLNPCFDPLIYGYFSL
Beta-2 adrenergic receptor (Homo sapiens), sequence (P07550 whole entry, looked up): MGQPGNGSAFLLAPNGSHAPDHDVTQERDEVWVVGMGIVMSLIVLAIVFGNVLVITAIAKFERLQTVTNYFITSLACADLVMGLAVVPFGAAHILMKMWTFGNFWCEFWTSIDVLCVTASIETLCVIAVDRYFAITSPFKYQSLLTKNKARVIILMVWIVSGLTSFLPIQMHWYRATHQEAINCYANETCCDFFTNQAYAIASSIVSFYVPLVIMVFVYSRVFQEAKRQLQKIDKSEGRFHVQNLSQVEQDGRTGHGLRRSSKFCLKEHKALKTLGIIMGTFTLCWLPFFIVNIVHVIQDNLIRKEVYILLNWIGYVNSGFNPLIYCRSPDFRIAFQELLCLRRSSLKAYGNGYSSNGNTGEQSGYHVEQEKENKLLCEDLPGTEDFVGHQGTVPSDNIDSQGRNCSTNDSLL

Consider `O=C(N/N=C/c1ccc([N+](=O)[O-])o1)c1ccc(O)cc1`, for which the Potency result in experiment [1], in [2], in [3], in [4], in experiment [5] and in [6] was “inactive” in each case. For the same molecule, the Potency result in experiment [7], in experiment [8], in experiment [9] and in [10] was “inactive” throughout.
`C[C@H]1[C@H]2CC[C@H]3[C@@H]4CC=C5C[C@@H](N(C)C)CC[C@]5(C)[C@H]4CC[C@]23CN1C`: the Potency entry in experiment [1], in experiment [2], in experiment [3], in [5], in [6] and in experiment [7] was “inactive” throughout. In addition, the Potency entry in [9], in [11], in experiment [12], in experiment [13], in experiment [14] and in experiment [10] was “inactive” throughout. The Potency entry in experiment [15] is “inactive”. Moreover, the Potency in experiment [8] was 0.729 µM (active).
On to `COCCOC`, for which the Potency result in experiment [1], in experiment [2], in experiment [3], in experiment [16], in experiment [6] and in [7] was “inactive” each time. Moreover, the Potency result in experiment [8], in experiment [9], in experiment [11], in experiment [13], in experiment [10] and in experiment [15] was “inactive” each time. In [17], the Potency was 2.75 µM (active).
On to `C=CC(=O)OCCCCCCOC(=O)C=C`, for which the Potency result in experiment [1], in experiment [2], in experiment [3], in experiment [4], in experiment [16] and in experiment [5] was “inactive” each time. The Potency result in experiment [17], in [6], in experiment [7], in [9], in [13] and in experiment [10] was “inactive” each time. For the same molecule, the Potency result in experiment [15] is “inactive”.
As to `O=C1CN(/N=C/c2ccc([N+](=O)[O-])o2)C(=O)N1`, the Potency result in experiment [1], in experiment [2], in experiment [3], in [17], in experiment [13] and in experiment [14] was “inactive” each time. Further, the Potency result in [15] was “inactive”. In experiment [10], the Potency entry is “inactive and 68.6 µM (active)”.
As to `CN(C)CCOC(c1ccccc1)c1ccccc1` (tested in a mixture with another compound), the Potency entry in experiment [1], in experiment [2], in [3], in [11], in [12] and in experiment [10] was “inactive” throughout. The Potency result in [15] was “inactive”.
Take `CCCC(=O)Nc1ccc(OCC(O)CNC(C)C)c(C(C)=O)c1` (stereo unspecified): the Potency result in [1], in [2], in experiment [3], in experiment [17], in experiment [11] and in experiment [12] was “inactive” each time. For the same molecule, in experiment [15], the Potency entry was “inactive”. Besides, the Potency in experiment [10] was 18.8 µM (active).
For `Cc1c(-c2ccc(O)cc2)n(Cc2ccc(OCCN3CCCCCC3)cc2)c2ccc(O)cc12`, the Potency entry in [1], in experiment [2], in experiment [3], in experiment [6], in [7] and in experiment [13] was “inactive” each time.
Regarding `CCCCc1oc2ccccc2c1C(=O)c1cc(I)c(OCCN(CC)CC)c(I)c1`, the Potency entry in [1], in [2], in experiment [17], in experiment [18], in [13] and in experiment [14] was “inactive” in each case. For the same molecule, the Potency result in experiment [10] and in experiment [15] was “inactive” each time.
For `C=C(C)C(=O)OCC(O)COc1ccc(C(C)(C)c2ccc(OCC(O)COC(=O)C(=C)C)cc2)cc1` (stereo unspecified), the Potency result in experiment [1], in experiment [2], in experiment [19], in experiment [4], in experiment [5] and in [17] was “inactive” each time. Besides, the Potency entry in experiment [7], in [8], in [9], in [10] and in experiment [15] was “inactive” each time.
In the case of `O=C(NO)c1ccccc1`, the Potency result in experiment [1], in experiment [2], in experiment [4], in experiment [5], in experiment [17] and in experiment [9] was “inactive” throughout. In [15], the Potency result was “inactive”. Besides, the Potency in [14] is 20.7 µM (active).
